# Screening results deposited in PubChem BioAssay by several laboratories.
# Hits are enriched below; roughly 0.5% of the tested compounds scored in any of these assays.
# E coli growth-1 – blocks Escherichia coli growth; OD600, 23 h; active compounds read low; OD600 absorbance (no concentration beside the values); actives 0.21% (n = 330,000); AID 1053175;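 active = OD600 absorbance below the run mean of sample wells minus 3.6 SD, in any replicate, cut at about 0.56 in these data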
# AddAB inh – less growth of phage-infected E. coli with AddAB; E. coli expressing H. pylori AddAB, absorbance growth; AID 435030; inhibition, % at 11.9 µM; actives 0.29% (n = 330,000); in the data active = inhibition above about 12%;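 also: 0% = vehicle wells of infected cells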
# phage Ecoli inh – E. coli growth loss with phage present; growth absorbance; inhibition, % at 11.9 µM; actives 0.26% (n = 360,000); in the data active = inhibition above about 11%
# E coli growth-2 – counter-screen for AddAB inhibitors: E. coli growth inhibition | E. coli V3065 growth, OD600 absorbance, 18 h | inhibition, % at 11.9 µM | actives 0.27% (n = 330,000);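 active = inhibition above the campaign's mean inhibition across all tested compounds plus 3 SD, cut at about 9.9% in these data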;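 also: uninfected addAB+ strain grown without phage in ampicillin broth; 0% = DMSO wells and 100% = ciprofloxacin 0.95 µg/ml wells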
# Tat export inh – blocks Tat-dependent protein export in E. coli | E. coli MC4100 TorA-mCherry Tat export, fluorescence | inhibition, % at 10 µM | actives 0.036% (n = 340,000);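 active = mean replicate inhibition at least 50% and at least half of replicates individually reaching 50%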;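 also: exported cargo escapes ClpAP degradation while cytoplasmic cargo is degraded and loses fluorescence; 0% = median of neutral control wells and 100% = median of NaSCN control wells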
# AddAB confirm – confirmation screen: growth loss of phage-infected E. coli expressing H. pylori AddAB | inhibition, % at 11.9 µM | AID 488942 | actives 64% (n = 880) | shares compounds with AddAB inh | E. coli V3065 expressing H. pylori AddAB, T4 phage, OD; T4 phage with gene 2 nonsense mutations;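 active = mean inhibition above a set limit taken from the earlier primary screen, cut at about 13% in these data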;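 also: higher means less bacterial growth since AddAB block lets phage replicate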
# RecBCD counter – counter-screen: growth loss of RecBCD+ E. coli with mutant T4 phage; shares compounds with AddAB inh; E. coli V66 + mutant T4 phage, OD growth; inhibition, % at 11.9 µM; actives 73% (n = 880);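 active = mean inhibition above the mean of solvent-only control wells plus 3 SD, cut at about 4% in these data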;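 also: optical density read after an 18 h incubation at 37 °C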
# Bact viability – counter-screen for AddAB inhibitors: inhibitors of bacterial viability; shares compounds with AddAB inh; absorbance (AddAB counterscreen); inhibition, % at 11.9 µM; actives 35% (n = 880); AID 488956; in the data active = inhibition above about 25%
# The depositor's hits bear a star; ? = inconclusive; . = no result given.
SMILES,E coli growth-1,AddAB inh,phage Ecoli inh,E coli growth-2,Tat export inh,AddAB confirm,RecBCD counter,Bact viability
O=C(Nc1nnc(C2=COCCO2)o1)c1cccc(Br)c1,0.479*,2.6,-3.4,-3.0,0.5,.,.,.
C=CCn1c(Sc2ncc([N+](=O)[O-])s2)n[nH]c1=O,0.448*,16.9*,9.2,3.3,10.1,98.7*,11.8*,21.0
COc1cccc(C(=O)Nc2nnc(-c3cccs3)o2)c1,0.565,12.5*,3.0,-1.7,5.4,9.5,5.7*,0.4
CCc1ccc(C2CC=C(C(=O)O)C(c3ccccc3)N2S(=O)(=O)c2ccc(C)cc2)cc1 (stereo not drawn),0.705,.,.,.,.,.,.,.
Cc1c(Cl)cccc1NC(=S)NCc1ccccc1Cl,0.695,18.0*,4.5,5.3,19.8,17.4*,22.5*,18.5
O=C(CCCN1C(=O)S/C(=C\c2ccccc2)C1=O)NNC(=O)c1ccccc1O,.,9.1,10.3,5.1,-5.4,.,.,.
CC(CCCCC=CC(=O)O)OC1OC(C)C(O)CC1O (stereo not drawn),0.65,.,.,.,.,.,.,.
CC(C)CC(CO)N1CCNCCC1=O (stereo not drawn),0.686,.,.,.,.,.,.,.
O=C(NCc1cccnc1)c1ccc([N+](=O)[O-])o1,0.501*,17.1*,16.7*,13.3*,-7.3,71.5*,7.9*,17.9
CCCCCCCCCCn1c2c(c(=N)c3c1CCC3)CCC2,0.224*,4.9,8.0,8.2,0.8,.,.,.
O=C1NCCOc2ccccc21,.,.,4.3,.,.,.,.,.
Oc1cc(-c2ccc(N3CCCCC3)nc2)cc2cccnc12,.,15.9*,.,14.5*,3.9,10.5,14.7*,12.5
C=CCCCCCCCCC(=O)N1CCN(c2cc3c(cc2F)c(=O)c(C(=O)O)cn3CC)CC1,0.304*,41.2*,3.4,35.3*,7.8,98.1*,4.0*,71.6*
CC(C)C[C@@]12C(=O)N(c3cccc(F)c3)C(=O)N1C(c1ccc(Br)cc1)C1C(=O)N(C(C)(C)C)C(=O)C12 (stereo partly drawn),0.67,.,.,.,.,.,.,.
Cc1ccc(S(=O)(=O)N/N=C\c2ccc([N+](=O)[O-])o2)cc1C,.,24.8*,8.8,16.3*,11.1,99.6*,9.5*,41.0*
CCc1cccc2c1Sc1ccccc1CC2N1CCNCC1 (stereo not drawn),0.61,3.5,3.4,1.4,-4.4,.,.,.
CCC[C@@H](CN1CCC[C@H]1CN1C(N)=NC[C@H]1C(C)C)N1C[C@@H]([C@H](C)CC)N(CCCC2CCCC2)C1=N,0.647,2.2,1.4,1.2,10.1,.,.,.
CCn1cc(C(=O)NCc2ccncc2)c(=O)c2cc(F)c(N3CCN(C(=O)c4ccco4)CC3)cc21,0.071*,98.3*,2.9,91.6*,.,98.8*,8.0*,88.0*
CCn1cc(C(=O)O)c(=O)c2cnc(N3CCN(C(=S)Nc4ccccc4)CC3)nc21,0.444*,98.0*,1.4,49.7*,-2.7,4.9,0.9,1.2
CCn1cc(C(=O)OCC(=O)N(C)Cc2ccccc2)c(=O)c2ccc(C)nc21,.,98.0*,2.2,95.5*,-1.4,-3.2,-0.8,-1.0
Cn1c(=O)c2c(nc(CN3CCC(C(N)=O)CC3)n2Cc2c(F)cccc2Cl)n(C)c1=O,0.716,-0.8,3.5,-4.4,-5.9,.,.,.
O=C(N/N=C\c1c(O)ccc2ccccc12)c1ccc(O)cc1,.,6.0,0.2,-3.4,2.8,.,.,.
CN1CCN(Cc2cc(COCc3ccccc3)c3cccnc3c2O)CC1,.,8.1,6.8,-0.5,13.4,.,.,.
COC(=O)c1c(NC(=O)Cc2cccs2)sc2c1CCC(C)C2 (stereo not drawn),0.697,2.9,0.3,-0.8,6.5,.,.,.
CCCOc1ccccc1/C=N/Nc1ccnc(=O)[nH]1,.,13.2*,0.8,21.1*,3.5,99.7*,3.6,68.4*
SMILES,E coli growth-1,AddAB inh,phage Ecoli inh,E coli growth-2,Tat export inh,AddAB confirm,RecBCD counter,Bact viability
O=C(Nc1ccccc1F)c1ccc([N+](=O)[O-])s1,0.567,3.4,2.4,3.6,?,.,.,.
COc1ccc(OC)c(-c2c3cc(O)c(=O)cc-3oc3cc(O)c(O)cc23)c1,.,14.1*,.,4.3,19.9,7.2,2.8,1.9
Cc1ccc2c(c1)S/C(=C\c1cccc[n+]1C)N2CCO,0.654,-2.7,2.6,-3.1,6.7,.,.,.
COc1ccc(C2C(=C(O)c3ccccc3)C(=O)C(=O)N2C)cc1 (stereo not drawn),0.712,.,.,.,.,.,.,.
C=CCN(c1ccccc1)S(=O)(=O)c1cccc(C(=O)NNC(=O)c2ccccc2O)c1,0.701,12.2*,4.6,-0.4,-3.8,4.7,3.7,4.4
CCN1/C(=C/c2ccc3cc(C)cc(C)c3[n+]2CC)Sc2cc(C)ccc21,0.124*,.,10.6,.,-2.4,.,.,.
C#CCOCCOCCOCCNc1nc(N2CCN(C(=O)C(CCC(=O)O)n3cc(C(N)CC(C)C)nn3)CC2)nc(N2CCN(C(=O)C(CCC(=O)O)n3cc(C(N)C(C)CC)nn3)CC2)n1 (stereo not drawn),0.644,.,.,.,.,.,.,.
Cc1ccc(Nc2cc(C)nn2-c2nc(C)cc(C)n2)cc1,0.702,-0.3,-0.5,0.6,-4.0,.,.,.
CCn1c2c(c(=N)c3c1CCC3)CCCC2,0.674,-2.3,1.6,1.7,.,.,.,.
CCc1nnc(NS(=O)(=O)c2ccc(N=Cc3c(C)[nH]n(-c4ccc(Cl)cc4)c3=O)cc2)s1,.,13.5*,9.5,8.9,-8.3,8.5,7.0*,10.8
COc1cc(NC(=O)c2ccc([N+](=O)[O-])o2)ccc1NC(=O)c1ccco1,0.693,16.4*,8.2,11.7*,-3.1,73.8*,6.7*,22.0
CCc1nnc(NN=Cc2ccc(N3CCC(C)CC3)c([N+](=O)[O-])c2)n1N,0.71,.,.,.,.,.,.,.
Cc1cc(NN=Cc2ccncc2)nc2ccccc12,0.627,.,.,.,.,.,.,.
CCn1cc(C(=O)NCc2ccc3c(c2)OCO3)c(=O)c2cc(F)c(N3CCN(C(=O)c4ccco4)CC3)cc21,0.052*,97.1*,9.5,90.9*,30.2,99.0*,10.3*,97.8*
COc1ccc(NC(=O)COc2ccc(C)nc2[N+](=O)[O-])cc1S(N)(=O)=O,0.621,14.7*,7.4,12.4*,-4.8,46.0*,7.8*,28.8*
CN(Cc1ccccc1)C(=O)c1[nH]cnc1C(=O)NC(CCCCNC(=O)OC(C)(C)C)C(=O)OC(C)(C)C (stereo not drawn),0.702,.,.,.,.,.,.,.
CCOc1ccc(NC(=O)CN2C(=O)SC(=Cc3cccn3C)C2=O)cc1,0.689,.,.,.,.,.,.,.
O=C(N/N=C/c1ccc([N+](=O)[O-])o1)C1CCCC1,.,12.4*,8.3,9.2,-5.0,73.9*,5.0*,13.3
CC1CN(C(C)CO)C(=O)c2cccc(NC(=O)Cc3ccccc3)c2OC1CN(C)S(=O)(=O)c1cccs1 (stereo not drawn),0.696,.,.,.,.,.,.,.
